This assay deals with Carbonic anhydrase 2 (Homo sapiens) (UniProt P00918). As to the kind of experiment: compounds binding carbonic anhydrase 2 – biochemical, small-molecule microarray, Alexa647-labelled CAII, profiling panel (AID 1122). The settings on record: CAII-A647 binding fluorescence, higher = more signal.
`COCCOC(=O)N1C(=O)[C@@]2(c3cc(C#Cc4ccc(OC)cc4)ccc31)[C@H](c1ccccc1OCCO)N1[C@H](c3ccccc3)[C@H](c3ccccc3)OC(=O)[C@H]1[C@@H]2C(=O)NC[C@H](O)c1ccccc1` displayed a composite z-score of 0.528. The compound `COC(=O)C(CC#Cc1ccc2c(c1)[C@]1(C(=O)N2)[C@H](c2ccc(OCCO)cc2)N2[C@H](c3ccccc3)[C@H](c3ccccc3)OC(=O)[C@H]2[C@@H]1C(=O)N1CCc2cc(OC)c(OC)cc2C1)C(=O)OC` registered a composite z-score of 0.542. On to `COCCOC(=O)N1C(=O)[C@@]2(c3cc(C#CCC(C(=O)OC)C(=O)OC)ccc31)[C@H](c1ccccc1OCCO)N1[C@H](c3ccccc3)[C@H](c3ccccc3)OC(=O)[C@H]1[C@@H]2C(=O)N1CCN(c2ncccn2)CC1`, for which the composite z-score came out at 0.499. The same measure for `O=C(c1ccccc1)N1C(=O)[C@]2(COC(c3ccc(OCCCO)cc3)=N2)Cc2ccccc21`: 0.566; for `COc1ccc([Si](C)(C)[C@@H]2[C@@H](CCO)O[C@]3(C(=O)N(Cc4ccc(N(C=O)c5ccccc5)cc4)c4ccccc43)[C@H]2C)cc1`: 0.285; for `O=C1c2ccccc2[C@](Cc2ccccc2I)(C(=O)NCC(F)(F)F)[C@H](c2ccc(CO)cc2)N1Cc1ccccc1Cl`: 0.596.

With `COCCOC(=O)N1C(=O)[C@@]2(c3cc(C#CCCO)ccc31)[C@H](C(N)=O)[C@H]1C(=O)O[C@H](c3ccccc3)[C@H](c3ccccc3)N1[C@@H]2c1ccc(O)cc1`, the composite z-score was determined as 0.463. The same measure for `C=C(CCCC)/C(=C/C[C@@H](OC(=O)c1ccncc1)c1ccc(OCCO)cc1)c1cc(C(=O)OC)ccc1OC`: 0.554.
